Consider 1 sequence from patent US20130022590, “Compositions Comprising Zinc Finger Domains and Uses Therefor” (published 2013).

This experiment concerns the target T1, ZRANB2-F2 (Homo sapiens, UniProt O95218 O95218:65-95).
T1 chain: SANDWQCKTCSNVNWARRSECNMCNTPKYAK
Nature of the experiment: FP; about 4-fold to 8-fold stated in p392. As to conditions: tags: GST fusion (FA); label: 5'-fluorescein; ssRNA. As for the experimental part:
Fluorescence Anisotropy titrations e.g., as shown in FIGS. 1D-F, 8 and 35, were carried out using standard protocols. In brief, 5′-Fluorescein-labeled RNA oligonucleotides were quantified by A₂₆₀, correcting for fluorescein absorbance by using A₄₉₃. For single-site experiments, the sequence […] (SEQ ID NO: 28), or single base mutants thereof, was used. For double-site experiments, two AGGUAA sites were separated by different length sequences as indicated, and the total oligonucleotide lengths were kept constant by the symmetrical addition of adenines to each end. […] Protein was titrated into this starting solution and anisotropy values measured on a Cary Eclipse fluorescence spectrophotometer fitted with manual polarizer and long-pass filters set to 475 and 515 nm for excitation and emission, respectively. […] Association constants were determined by nonlinear least squares regression analysis using a 1:1 binding model.
To determine whether changing arginine-82 (R82) would affect the binding preference of ZRANB2-F2 from GGU to GAU, the point mutation R82Q in ZNF 2 of ZRANB2 was made and the ability of both the wild type (W) protein and the R82Q mutant to bind to AGGUAA and AGAUAA was assessed by fluorescence anisotropy binding assays as described previously in Example 1.
In the case of AGAUAA, the binding signal was around 4 fold lower than AGGUAA.
